Measurements as given in the supplement of paper PMC5641865, “A screen for kinase inhibitors identifies antimicrobial imidazopyridine aminofurazans as specific inhibitors of the Listeria monocytogenes PASTA kinase PrkA” (The Journal of Biological Chemistry, 2017).
± gives the standard deviation of the averaged measurements.

What follows are compounds tested on Listeria monocytogenes 10403S (assay: growth inhibition relative to ceftriaxone-alone control; higher = stronger potentiation of ceftriaxone growth inhibition). Details: 10 µM; ceftriaxone 1 ug/ml; 12 h.
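Also: End-point A600 read in BHI broth at 37 °C with 2% DMSO, inhibition computed as (1 − OD with compound plus ceftriaxone ÷ OD with ceftriaxone only) × 100.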

In order of falling growth inhibition:
1. CNC(=O)c1cc(Oc2ccc(NC(=O)Nc3ccc(Cl)c(C(F)(F)F)c3)cc2)ccn1 [Sorafenib (Nexavar)]  98.7 ± 1.8%
2. OCCn1cc(-c2ccc3c(c2)CC/C3=N\O)c(-c2ccncc2)n1  83 ± 8.8%
3. Nc1nc(N)c2nc(-c3cccc(O)c3)c(-c3cccc(O)c3)nc2n1  63 ± 19%
4. O=C(Nc1c[nH]nc1-c1nc2ccc(CN3CCOCC3)cc2[nH]1)NC1CC1  55.7 ± 25%
5. COc1cc2c(Oc3ccc4[nH]c(C)cc4c3F)ncnc2cc1OCCCN1CCCC1 [Cediranib (AZD2171)]  46 ± 7.5%
6. CS(=O)(=O)CCNCc1ccc(-c2ccc3ncnc(Nc4ccc(OCc5cccc(F)c5)c(Cl)c4)c3c2)o1 [Lapatinib Ditosylate (Tykerb)]  42 ± 16%
7. CC[C@@H]1C(=O)N(C)c2cnc(Nc3ccc(C(=O)NC4CCN(C)CC4)cc3OC)nc2N1C1CCCC1  41.8 ± 45%
8. CS(=O)(=O)Nc1ccc(-c2cc(-c3ccccc3)cc(C(N)=O)c2N)cc1  29.1 ± 20%
9. Nc1nc(Nc2ccc(S(N)(=O)=O)cc2)nn1C(=O)c1c(F)cccc1F  27.6 ± 6.5%
10. CO[C@H]1C[C@@H]2CC[C@@H](C)[C@@](O)(O2)C(=O)C(=O)N2CCCC[C@H]2C(=O)O[C@H]([C@H](C)C[C@@H]2CC[C@@H](OCCO)[C@H](OC)C2)CC(=O)[C@H](C)/C=C(\C)[C@@H](O)[C@@H](OC)C(=O)[C@H](C)C[C@H](C)/C=C/C=C/C=C/1C [Everolimus (RAD001)]  27.5 ± 19%
11. COc1ccc(COc2cc3oc(=O)c4cc(C(C)O)ccc4c3cc2OC)cc1 (stereo not drawn) [Palomid 529]  18 ± 10%
12. CNC(=O)c1ccc(-c2cnc3ncc(Cc4ccc5ncccc5c4)n3n2)cc1F  16.9 ± 8.9%
13. Cc1cc2c(F)c(Oc3ncnn4cc(OC[C@@H](C)O)c(C)c34)ccc2[nH]1  15.5 ± 23%
14. C=CC(=O)Nc1cccc(Oc2nc(Nc3ccc(N4CCN(C)CC4)cc3)ncc2Cl)c1  13.3 ± 3.3%
15. Cc1cc(C(=O)NOCCO)c(Nc2ccc(I)cc2F)n(C)c1=O  13.2 ± 5.6%
16. O=C(Nc1ccc(Oc2ccc3[nH]c(NC(=O)c4ccco4)nc3c2)cc1)Nc1cc(C(F)(F)F)ccc1F  9.02 ± 5.9%
17. O=C1Nc2ccccc2/C1=C/Nc1ccc2[nH]c(=O)[nH]c2c1  7.54 ± 1.1%
18. NS(=O)(=O)c1ccc(Nc2ncc(-c3ccccc3)o2)cc1  6.88 ± 6.9%
19. COc1cccc(-n2ncc3c(N/N=C/c4cccc(F)c4)ncnc32)c1  6.27 ± 6.8%
20. CNC(=O)CN1CCC(Oc2cc3c(Nc4cccc(Cl)c4F)ncnc3cc2OC)CC1  0.347 ± 1.9%
21. COc1cccc(-n2ncc3c(N/N=C/c4ccc(C(=O)NCCN(C)C)cc4)ncnc32)c1  0.231 ± 2.8%
22. CNC(=O)c1cccc(C#Cc2cncnc2Nc2ccc(OCc3cccc(F)c3)c(Cl)c2)c1  -0.177 ± 4.2%
23. Cc1cc(O)cc(C)c1/C=C/c1cncc(C(=O)OC(C)(C)C)c1  -0.285 ± 0.11%
24. CNC(=O)c1ncccc1Nc1nc(Nc2cc3c(cc2OC)CCCN3C(=O)CN(C)C)nc2[nH]ccc12  -2.03 ± 1.3%
25. CS(=O)(=O)CCNCc1ccc(-c2ccc3ncnc(Nc4ccc(OCc5ccccc5)cc4)c3c2)o1  -2.04 ± 4.2%
26. COc1cc2ncn(-c3cc(OCc4ccccc4C(F)(F)F)c(C(N)=O)s3)c2cc1OC  -2.24 ± 0.56%
27. COc1cccc(Nc2nccc(-c3cnn4ncccc34)n2)c1  -2.59 ± 1.4%
28. CCc1cc2c(cc1N1CCC(N3CCOCC3)CC1)C(C)(C)c1[nH]c3cc(C#N)ccc3c1C2=O  -2.85 ± 9.2%
29. Cc1nnc(-c2ccc(C)c(-c3ccc(C(=O)NCc4ccc(Cl)cc4)cc3)c2)o1  -4.74 ± 3.3%
30. O=C(O[C@H]1CN[C@H](C#Cc2cc3ncnc(Nc4ccc5c(cnn5Cc5ccccc5)c4)c3s2)C1)N1CCOCC1  -5.28 ± 15%
31. CCCNc1cccc(-n2ncc3c(N/N=C/c4ccncc4)ncnc32)c1  -6.32 ± 14%
32. FC(F)(F)c1ccc(-c2nn3ncccc3c2-c2ccnc(Nc3ccc4c(c3)OCCO4)n2)cc1  -7.04 ± 3.3%
33. CN(C)c1cc2c(Nc3ccc4c(cnn4Cc4ccccc4)c3)ncnc2cn1  -7.88 ± 0.099%
34. Nc1nccc(-c2c(-c3ccc(F)cc3)nn3cc(C(F)(F)F)ccc23)n1  -7.97 ± 19%
35. COc1cc2ncn(-c3cc(OCc4cccs4)c(C(N)=O)s3)c2cc1OC  -10.4 ± 16%
36. O=C1Nc2ccccc2/C1=C1/Nc2ccccc2C1=O [Indirubin]  -11.4 ± 11%
37. O=S(=O)(CCOCc1ccc(-c2ccc3ncnc(Nc4ccc(OCc5cccc(F)c5)c(Cl)c4)c3c2)o1)c1ccccc1  -11.6 ± 11%
38. CC(C)CC(=O)Nc1n[nH]c2c1CN(C(=O)C1CCN(C)CC1)C2(C)C  -44.3 ± 75%
